Source: PubChem BioAssay (NCI)
This is part of a sample that, as a whole, favours compounds with a hit. Of some 79,000 tested, about 15% had one in any assay. Rule as the data show it: active = growth inhibition above about 70%; inactive = the rest.

How the values were obtained:
[1] = NCI Yeast Anticancer Drug Screen. Data for the rad50 strain (AID 155);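 also: 0% = growth of vehicle-only cultures of the same strain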; details: S. cerevisiae rad50 strain growth inhibition; at 50.0 µM; stronger effect = higher value
In short: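 Readout: growth inhibition relative to vehicle-treated cultures. Compound exposure was carried out in a genetically defined yeast strain deficient in DNA damage repair.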

[2] = NCI Yeast Anticancer Drug Screen. Data for the mec2-1 strain (AID 157); details: S. cerevisiae mec2-1 strain, at 50.0 µM, stronger effect = higher value
In short: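 Test agents were screened against the mec2-1 yeast strain, with defined DNA repair or cell cycle alteration. Growth was scored as inhibition against vehicle-only controls.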

[3] = NCI Yeast Anticancer Drug Screen. Data for the sgs1 mgt1 strain (AID 161);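 also: 0% = growth of cultures given vehicle only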; details: S. cerevisiae sgs1 mgt1 strain, at 50.0 µM, stronger effect = higher value
In short: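 Mutant yeast exposed to compound; growth scored against vehicle-only wells.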

[4] = NCI Yeast Anticancer Drug Screen. Data for the cln2 rad14 strain (AID 165);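 also: 0% = growth equal to vehicle treated cultures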; details: S. cerevisiae cln2 rad14 strain, at 50.0 µM, stronger effect = higher value
In short: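 Growth of compound-exposed yeast (cln2 rad14 genotype) measured and expressed as inhibition relative to vehicle.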

[5] = NCI Yeast Anticancer Drug Screen. Data for the bub3 strain (AID 167); details: S. cerevisiae bub3 mutant strain, at 50.0 µM, stronger effect = higher value
In short: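 Readout: yeast growth inhibition, expressed relative to vehicle-only wells. The test organism is a mutant strain from a panel with lesions in DNA repair or checkpoint genes.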

[6] = NCI Yeast Anticancer Drug Screen. Data for the mlh1 rad18 strain (AID 175); details: S. cerevisiae mlh1 rad18 strain growth inhibition; at 50.0 µM; stronger effect = higher value
In short: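 In this whole-cell yeast screen, a strain with altered DNA damage repair is challenged with compound, and its growth is measured against matched vehicle-treated controls.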

Measured: growth inhibition

O=CNCC(O)c1ccc2c(c1)[nH]c1ccccc12 (stereo unspecified)
inactive: [1] 30.6% | [2] -16.2% | [3] -1.45% | [4] -10.3% | [5] 19% | [6] 47.4%

O=NNc1ccc(S(=O)(=O)c2ccccc2)cn1
inactive: [1] 49.1% | [2] 13.9% | [3] -27.9% | [4] 12.1% | [5] -26.6% | [6] 5.2%

Cc1cccc(NC(=O)COc2ccc(Cl)cc2C)c1
inactive: [1] 8.35% | [2] 4.4% | [3] 9.55% | [4] 39.5% | [5] 0.4% | [6] -0.2%

C=CCNC(=S)Nc1cccc(OC(=O)Nc2ccc(Cl)c(Cl)c2)c1
inactive: [1] -16.4% | [2] -11.2% | [3] -18.4% | [4] -23.1% | [5] 1% | [6] -12.4%

O=C(O)CCCc1ccc(Oc2ccccc2)cc1
inactive: [1] -6.05% | [2] -15.3% | [3] 22% | [4] -8.85% | [5] -5% | [6] -6.6%

COC1(OC)C=NNc2nccn21
inactive: [1] 2.05% | [2] -2.5% | [3] 3.3% | [4] 19.6% | [5] -5.9% | [6] -5.3%

O=S(Cc1cnc2ccccc2c1)c1nc2ccccc2nc1-c1cccs1 (stereo unspecified)
inactive: [1] -10.2% | [2] -28.8% | [3] -20.7% | [4] -11% | [5] -8.4% | [6] -11.7%

CCC(C)(C)c1ccc([N+](=O)[O-])cc1
inactive: [1] 18.3% | [2] 8.8% | [3] 27.4% | [4] 15.7% | [5] -0.65% | [6] 2.35%

Cc1c(C)c(Br)c(C)c(C)c1Br
inactive: [1] -7.45% | [2] -18.3% | [3] 4.25% | [4] 10.3% | [5] -6.2% | [6] -16.8%

Cc1[nH]c2ccccc2c1C1Cc2ccccc2N1C(=O)/C=C/C=C/c1ccccc1 (stereo unspecified)
inactive: [1] 10.4% | [2] 24.7% | [3] -39.4% | [4] 38.5% | [5] 2.2% | [6] 15.2%

C/C(=C/c1c(C)[nH]c(=O)[nH]c1=O)C(=O)O
inactive: [1] 10.9% | [2] 13.6% | [3] -3.75% | [4] -29.8% | [5] 8.75% | [6] -3.75%

CCN(CC)CCN(C)CCN(CC)CC
inactive: [1] 14.1% | [2] 1.7% | [3] 18.6% | [4] 9.8% | [5] 38.7% | [6] 17.6%

O=C(Cc1nc2ccccc2nc1CC(=O)c1cccnc1)c1cccnc1
inactive: [1] 6.45% | [2] 18.4% | [3] 16.1% | [4] 23.1% | [5] -3.55% | [6] 25.9%

Cc1cc(=O)c2c3c(ccc2[nH]1)Oc1ccccc1O3
inactive: [1] 7.9% | [2] 5.95% | [3] 5.2% | [4] 8.45% | [5] 7.1% | [6] 13.1%

Cc1ccc(NC(=O)CCC(=O)C(C)C(=O)c2ccccc2)cc1C (stereo unspecified)
inactive: [1] -72.1% | [2] -7.6% | [3] -14.3% | [4] -55.7% | [5] -12.8% | [6] -9.4%

CCCCn1c(N)n[nH]c1=S
inactive: [1] 20.5% | [2] 8.55% | [3] 1.55% | [4] -52.5% | [5] -7.25% | [6] -5.9%

O=C1CCC(=O)N1c1ccc([I+]c2ccc(N3C(=O)CCC3=O)cc2)cc1
inactive: [1] 32.5% | [2] 6.65% | [3] 12.7% | [4] 15.1% | [5] -0.8% | [6] 14.4%

Cc1c2ccccc2nc(CS(=O)(=O)c2ccccc2)[n+]1[O-]
inactive: [1] -26.1% | [2] -13.2% | [3] -4.95% | [4] -60.5% | [5] -16.4% | [6] -6.1%

O=C(O)c1cccc(C(=O)c2ccccc2)c1
inactive: [1] 5.55% | [2] 6.15% | [3] 20.4% | [4] 4.4% | [5] -11.7% | [6] 0.7%

Cc1ccc(S(=O)(=O)OCC2C(COS(=O)(=O)c3ccc(C)cc3)C3CCC2C2C3C3C2C2(C)C(=O)C3(C)C(c3ccccc3)=C2c2ccccc2)cc1 (stereo unspecified)
inactive: [1] 0.35% | [2] -5.2% | [3] 4.2% | [4] -5.7% | [5] -5.5% | [6] 12.3%

C/C(=N/OC1=CC(=O)CC(C)(C)C1)c1ccccc1
inactive: [1] 1.8% | [2] 0.8% | [3] 0.3% | [4] -52.9% | [5] 24.1% | [6] 0.6%
